PubChem BioAssay (EPA / NIEHS)
Records with an inconclusive call do not appear. Activity calls are given as the source filed them. How the source made its calls: active means hit-call score of the fitted dose curve at least 0.9, where 1 is the maximum; inconclusive means response in the unintended direction; inactive means score below 0.9.

Test: ACEA_ER_80hr: ACEA Biosciences xCELLigence Real-Time Cell Analysis on Estrogen Receptor Agonism for Proliferation (AID 2282667)
Conditions: T47D proliferation, impedance (xCELLigence), 80 h
Method in brief: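 Impedance readout (RT-CES) of T47D proliferation at 80 h post-dose; gain of signal vs DMSO baseline. Compounds: 8 conc, 1:4 serial, top 100 uM final, ≤0.5% DMSO; biological duplicate.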

Question: With `CC(O)C(F)(F)C(F)(F)F` (stereo not given) as the compound, how does the outcome read?
Answer: inactive

Question: Which outcome does the source give for `N#C/C=C/c1ccccc1` here?
Answer: inactive

Question: Which outcome does the source give for `O=C(CBr)OCc1ccccc1` here?
Answer: inactive

Question: With `CCCCC(CC)COP(=O)(Oc1ccccc1)Oc1ccccc1` (stereo not given) as the compound, how does the outcome read?
Answer: inactive

Question: For `Cc1ccc2c(c1N)C(=O)c1ccccc1C2=O`, which outcome is on record?
Answer: inactive

Question: For `N#Cc1ccc(O)cc1`, which outcome is on record?
Answer: inactive

Question: With `CC(C)(C)c1ccccc1OP(=O)(Oc1ccccc1)Oc1ccccc1` as the compound, how does the outcome read?
Answer: inactive

Question: With `CCOC(=O)c1ccccc1N` as the compound, how does the outcome read?
Answer: inactive

Question: Which AC50 does the source give for `C/C(=N\NC(=O)Nc1cc(F)cc(F)c1)c1ncccc1C(=O)O` here?
Answer: 0.265 µM (active)

Question: With `Clc1ccc(Oc2ccccc2)cc1` as the compound, how does the outcome read?
Answer: inactive

Question: With `O=[N+]([O-])c1cc(Cl)ccc1Cl` as the compound, how does the outcome read?
Answer: inactive

Question: For `CO/N=C(/C(=O)OC)c1ccccc1COc1ccccc1C`, which outcome is on record?
Answer: inactive

Question: With `CCCCOCCOP(=O)(OCCOCCCC)OCCOCCCC` as the compound, how does the AC50 read?
Answer: 10.5 µM (active)

Question: Which outcome does the source give for `N#Cc1c(-c2ccc(Cl)cc2)[nH]c(C(F)(F)F)c1Br` here?
Answer: inactive

Question: For `COP(=O)(O)OC`, which outcome is on record?
Answer: inactive

Question: For `Oc1ccc(I)cc1`, which outcome is on record?
Answer: inactive

Question: For `O=NN1CCCC1`, which outcome is on record?
Answer: inactive

Question: Which outcome does the source give for `COP(=O)(CCC(=O)NCO)OC` here?
Answer: inactive

Question: Which outcome does the source give for `CCOP(=S)(NC(C)C)Oc1ccccc1C(=O)OC(C)C` (stereo not given) here?
Answer: inactive

Question: Which outcome does the source give for `CCCCC(CC)COC(=O)c1c(Br)c(Br)c(Br)c(Br)c1C(=O)OCC(CC)CCCC` (stereo not given) here?
Answer: inactive

Question: Which outcome does the source give for `CCOP(=S)(OCC)SCS(=O)(=O)CC` here?
Answer: inactive

Question: With `CCOP(=O)(O)C(N)=O` as the compound, how does the outcome read?
Answer: inactive

Question: With `Cc1cc(C)c(C(=O)P(=O)(c2ccccc2)c2ccccc2)c(C)c1` as the compound, how does the outcome read?
Answer: inactive

Question: Which outcome does the source give for `Cc1c([N+](=O)[O-])cc2c(c1[N+](=O)[O-])C(C)(C)CC2(C)C` here?
Answer: inactive

Question: With `COC(=O)C(F)(F)C(F)(F)OC(F)(C(F)(F)F)C(F)(F)OC(F)=C(F)F` (stereo not given) as the compound, how does the outcome read?
Answer: inactive
